Results on 40 compounds are retold here after PubChem BioAssay (Tox21).

Each structure is given as a SMILES string. “And” between values parts separate entries of the source, which are not always exact repeats. Equal entries are not always repeated. The source made the active and inactive calls. Entries that show only a call come without a potency. The call rests on the fitted dose curve; in most records, active means well fitted activation curve with a large enough effect in the signal ratio in the repeat runs (not every such curve was filed as active); inconclusive means weak or mixed curves, or effect the other way; inactive means no such curve, though single readings can be large or run the other way; the % refers to the signal ratio. Positions of bridges follow the written chain, without caps; N, C: chain ends. Non-standard residues stand in square brackets, D forms with d. Residues, ends and D or L forms follow the SMILES beside them. Orn = NCCC[C@H](N)C(=O)O; Mpa = O=C(O)CCS
Potency means the concentration at half of the fitted maximal effect.

Glucocorticoid receptor (Homo sapiens), sequence (P04150 whole entry, looked up): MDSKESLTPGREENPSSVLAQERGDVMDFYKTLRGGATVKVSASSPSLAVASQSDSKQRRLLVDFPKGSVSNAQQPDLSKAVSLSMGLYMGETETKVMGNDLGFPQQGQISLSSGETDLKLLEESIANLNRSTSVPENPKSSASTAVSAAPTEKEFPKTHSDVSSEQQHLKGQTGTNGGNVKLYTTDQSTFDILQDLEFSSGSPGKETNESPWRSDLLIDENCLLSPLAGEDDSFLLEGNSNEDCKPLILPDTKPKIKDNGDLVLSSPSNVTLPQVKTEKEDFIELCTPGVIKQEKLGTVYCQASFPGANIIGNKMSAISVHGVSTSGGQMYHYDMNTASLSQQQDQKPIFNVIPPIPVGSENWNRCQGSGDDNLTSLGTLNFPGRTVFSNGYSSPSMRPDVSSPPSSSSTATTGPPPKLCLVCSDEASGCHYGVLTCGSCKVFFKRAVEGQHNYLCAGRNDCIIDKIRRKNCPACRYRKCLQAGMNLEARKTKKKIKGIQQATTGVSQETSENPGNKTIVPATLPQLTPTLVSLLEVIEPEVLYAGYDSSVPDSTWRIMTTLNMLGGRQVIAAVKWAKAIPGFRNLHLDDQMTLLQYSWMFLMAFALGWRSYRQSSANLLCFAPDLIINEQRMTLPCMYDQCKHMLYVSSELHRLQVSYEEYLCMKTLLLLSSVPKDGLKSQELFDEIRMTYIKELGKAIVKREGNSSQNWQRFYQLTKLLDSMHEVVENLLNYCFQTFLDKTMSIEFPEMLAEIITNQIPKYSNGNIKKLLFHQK

The target in this test is Glucocorticoid receptor (Homo sapiens) (UniProt P04150). The test is described as follows: qHTS assay to identify small molecule agonists of the glucocorticoid receptor (GR) signaling pathway (AID 720691). The note with it: GR-bla HeLa, beta-lactamase reporter ratio, 18 h; activation: at 62.4 µM (top of the series). From the text:
U.S. Tox21 Program National Center for Advancing Translational Sciences [NCATS] NIH Chemical Genomics Center [NCGC] U.S. Environmental Protection Agency [EPA] National Institutes of Environmental Health Sciences [NIEHS] National Toxicology Program [NTP] U.S. Food and Drug Administration [FDA] Tox21 Assay Overview: The Glucocorticoid receptor (GR) is one of the members of the nuclear receptor family of ligand-dependent transcription factors. GR plays a critical role in carbohydrate, protein and lipid metabolisms and programmed cell death. CellSensor GR-bla HeLa cell line (Invitrogen) contains a beta-lactamase reporter gene under the control of the glucocorticoid response element stably integrated into HeLa cells, a cervical cancer cell line that expresses glucocorticoid receptor. The activation of the reporter gene under culture conditions can be detected by fluorescence intensity. This cell line has been used to screen the Tox21 10K compound library and to identify the compounds that activate the GR signaling.
Tox21 Assay Protocol Summary: The GR-bla HeLa cells were dispensed at 1500 cells/6 ul/well in 1536-well black wall/clear bottom plates using a Multidrop Combi (ThermoFisher Scientific, Waltham, MA) dispenser. After the assay plates were incubated at a 37 C/5% CO2 incubator for 4 hours, 23 nL of compounds dissolved in DMSO, positive controls or DMSO only was transferred to the assay plate by a pintool station (Kalypsys, San Diego, CA). The plates were incubated at 37 C for 18 hours. After 1 uL of LiveBLAzerTM B/G FRET substrate was added using a Flying Reagent Dispenser (Aurora Discovery, San Diego, CA), the plates were incubated at room temperature for 2 hours, and fluorescence intensity was measured by an Envision plate reader (PerkinElmer, Shelton, CT).
With `COc1ccc(/C=C/C(=O)OCCC(C)C)cc1`, the Potency result is “inactive”.

For the compound `COC(F)(F)C(Cl)Cl`, the Potency result is “inactive”.

With `O=C(O)[C@H](CC(=O)N1C[C@H]2CCCC[C@H]2C1)Cc1ccccc1`, the Potency result is “inactive”.

In the case of `CC(C)C[C@H](NC(=O)[C@@H](Cc1c[nH]c2ccccc12)NC(=O)[C@H](Cc1ccc(O)cc1)NC(=O)[C@H](CO)NC(=O)[C@H](Cc1c[nH]c2ccccc12)NC(=O)[C@H](Cc1cnc[nH]1)NC(=O)[C@@H]1CCC(=O)N1)C(=O)N[C@@H](CCCN=C(N)N)C(=O)N1CCC[C@@H]1C(=O)NCC(N)=O`, the Potency result was “inactive”.

Turning to `FC(F)(F)C(F)(F)C(F)(F)C(F)(F)C(F)(F)C(F)(F)F`, the Potency result is “inactive”.

In the case of `OCCO[C@@H]1[C@@H](O)[C@H](O)[C@@H](CO)O[C@@H]1O`, the Potency was 13400 nM [inconclusive] (active).

As for `C=C1CC2C3CCC4=CC(=O)C=C[C@]4(C)[C@@]3(F)[C@@H](O)C[C@]2(C)[C@@]1(O)C(=O)COC(C)=O` (stereo not given in full), the Potency was 15.1 nM (active).

`O=C(CO)[C@@H](O)[C@H](O)[C@@H](O)C(=O)O`: the Potency result was “inactive”.

Regarding `CCCCCCCCCCCCCCCCCCCCCCO`, the Potency result is “inactive”.

`Nc1nc(=O)n([C@@H]2CS[C@H](CO)O2)cc1F`: the Potency entry was “inactive”.

`C[C@]12CCC(=O)C[C@@H]1CC[C@@H]1[C@@H]2CC[C@]2(C)C=CC[C@@H]12`: the Potency entry was “inactive”.

As for `CN1CCCC(CN2c3ccccc3Sc3ccccc32)C1` (stereo not given), the Potency entry is “inactive”.

Regarding `CN(C)c1ccc(C(=C2C=CC(=[N+](C)C)C=C2)c2c(O)c(S(=O)(=O)[O-])cc3cc(S(=O)(=O)O)ccc23)cc1`, the Potency entry was “inactive”.

Take `C[C@H](CSC(=O)c1ccccc1)C(=O)N1C[C@@H](Sc2ccccc2)C[C@H]1C(=O)O`: the Potency entry is “inactive”.

With `Cc1cc(C(=O)NNCc2ccccc2)no1`, the Potency result is “inactive”.

On to `CC[C@H](CC[C@@H](C)[C@H]1CC[C@H]2[C@@H]3CC=C4C[C@@H](O)CC[C@]4(C)[C@H]3CC[C@]12C)C(C)C`, for which the Potency result was “inactive”.

As to `CC(O)[C@@H]1NC(=O)[C@H](CCCCN)NC(=O)[C@@H](Cc2c[nH]c3ccccc23)NC(=O)[C@H](Cc2ccccc2)NC(=O)[C@@H](NC(=O)[C@H](N)Cc2ccccc2)CSSC[C@@H](C(=O)N[C@H](CO)[C@@H](C)O)NC1=O` (stereo not given in full), the Potency entry was “inactive”.

In the case of `Cn1c(=O)c2c(ncn2CCOC(=O)C(C)(C)Oc2ccc(Cl)cc2)n(C)c1=O`, the Potency result was “inactive”.

Consider `C[C@H](CCCC(C)(C)O)[C@H]1CC[C@H]2[C@@H]3CC=C4C[C@@H](O)CC[C@]4(C)[C@H]3CC[C@]12C`, for which the Potency entry is “inactive”.

Take `COc1ccc(CCNC[C@H](O)c2ccc(O)cc2)cc1OC`: the Potency result is “inactive”.

With `NNc1nnc(Cc2ccncc2)c2ccccc12`, the Potency result is “inactive”.

As for `CC(=O)[C@@]1(O)CC[C@H]2[C@@H]3C=C(Cl)C4=CC(=O)[C@@H]5C[C@@H]5[C@]4(C)[C@H]3CC[C@@]21C`, the Potency entry is “inactive”.

For the compound `CCOc1cc(-c2nccc3cc(OC)c(OC)cc23)cc(OCC)c1OCC`, the Potency entry was “inactive”.

On to `CNCC(O)c1ccc(OC(=O)C(C)(C)C)c(OC(=O)C(C)(C)C)c1` (stereo not given), for which the Potency result is “inactive”.

`CCOc1ccc(C[C@H]2NC(=O)CCSSC[C@@H](C(=O)N3CCC[C@H]3C(=O)N[C@@H](CCCN)C(=O)NCC(N)=O)NC(=O)[C@H](CC(N)=O)NC(=O)[C@H]([C@@H](C)O)NC(=O)[C@H]([C@@H](C)CC)NC2=O)cc1` ([Mpa][dY](Et)ITNCP[Orn]G-NH2; disulfide 1-6): the Potency result is “inactive”.

Turning to `O=C(O)COc1ccc(CCNS(=O)(=O)c2ccccc2)s1`, the Potency entry was “inactive”.

On to `CN1CCC(OC(=O)C(Oc2ccc(Cl)cc2)Oc2ccc(Cl)cc2)CC1`, for which the Potency result is “inactive”.

In the case of `CCCN(CC)C(CC)C(=O)Nc1c(C)cccc1C` (stereo not given), the Potency result was “inactive”.

Regarding `Cc1ncc(COP(=O)(O)O)c(CN)c1O`, the Potency entry is “inactive”.

As for `CC(CN1c2ccccc2Sc2cccnc21)N(C)C` (stereo not given), the Potency result is “inactive”.

As for `CC(=O)OCC(=O)[C@@]1(O)[C@H](C)C[C@H]2[C@@H]3C[C@H](F)C4=CC(=O)C=C[C@]4(C)[C@H]3[C@@H](O)C[C@@]21C`, the Potency is 26.8 nM [inconclusive] (active).

On to `CN1CCN2c3ncccc3Cc3ccccc3C2C1` (stereo not given), for which the Potency entry was “inactive”.

Turning to `C#CCC(Cc1cnc2nc(N)nc(N)c2n1)c1ccc(C(=O)N[C@@H](CCC(=O)O)C(=O)O)cc1` (stereo not given in full), the Potency entry is “inactive”.

Turning to `CC(=O)[C@]1(O)Cc2c(O)c3c(c(O)c2[C@@H](O[C@H]2C[C@H](N)[C@H](O)[C@H](C)O2)C1)C(=O)c1c(O)cccc1C3=O`, the Potency is 10.7 µM [inconclusive] (active) and 23.9 µM [inconclusive] (active).

With `C[C@@](Cc1ccc(O)c(O)c1)(NN)C(=O)O`, the Potency entry was “inactive”.

As for `CN1C(=O)CN2CCc3ccccc3C2c2cc(Cl)ccc21` (stereo not given), the Potency result is “inactive”.

`COc1ccc(CNCC(O)COc2ccc3[nH]c(=O)ccc3c2)cc1OC` (stereo not given): the Potency entry is “inactive”.

With `NS(=O)(=O)c1cc2c(cc1Cl)NC(Cc1ccccc1)NS2(=O)=O` (stereo not given), the Potency entry was “inactive”.

Take `COc1ccc(C[C@@H](C)NC[C@H](O)c2ccc(O)c(NC=O)c2)cc1`: the Potency entry was “inactive”.

For the compound `CCC(=O)NS(=O)(=O)c1ccc(-c2c(-c3ccccc3)noc2C)cc1`, the Potency entry was “inactive”.
